Among the data in PubChem BioAssay (NCI) are growth values, retold here.

Test systems include HCT-15 colon; HT29 colon; SNB-75 CNS; SNB-19 CNS; U251 CNS; PC-3 prostate; SK-MEL-5 melanoma; UACC-62 melanoma; LOX IMVI melanoma; SK-MEL-28 melanoma.
What all share (experiment): NCI-60 one-dose screen, 48 h (100 = growth as untreated, 0 = no growth, -100 = all killed)
Common to all, as to settings: 10 µM unless noted

Compounds without any hit were thinned out: in the full panel of roughly 83,000, 20% have a hit.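 Cells were grown in 96-well plates and exposed to the test compound at a single concentration for 48 hours; results are reported as percent growth, with values below 10 considered active.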 Values without a mark were called inactive. Calls of active or inactive are those of the source.

Turning to `O=[N+]([O-])c1ccc(C2CC(c3ccccc3)=Nc3ccccc3S2)cc1` (stereo not given), the growth in the assay on HCT-15 colon is 97.6%; with HT29 colon, 97.4%; with SNB-75 CNS it was 57.2%; in the assay with SNB-19 CNS, 85.8%; in the assay with U251 CNS, 62.5%; with PC-3 prostate it was 88.1%. Besides, the growth is 87.5% in the assay with SK-MEL-5 melanoma, 84.7% in the assay on UACC-62 melanoma, 64.3% in the assay with LOX IMVI melanoma and 116% in the assay on SK-MEL-28 melanoma.

With `O=C(O)CN1C(=O)CCC1=O`, the growth was 103% in the assay with HCT-15 colon; 90.6% in the assay on HT29 colon; 95.3% with SNB-75 CNS; 108% with SNB-19 CNS; 105% in the assay on U251 CNS; 108% with PC-3 prostate. Moreover, the growth in the assay with SK-MEL-5 melanoma was 103%; in the assay with UACC-62 melanoma it was 108%; in the assay on LOX IMVI melanoma it was 102%; with SK-MEL-28 melanoma it was 107%.

As to `NS(=O)(=O)c1cnccc1Oc1cccc2cccnc12`, the growth is 90.5% in the assay on HCT-15 colon; 107% in the assay on HT29 colon; 89.6% in the assay with SNB-75 CNS; 99.6% with SNB-19 CNS; 102% in the assay with U251 CNS; 95.9% in the assay on PC-3 prostate. The growth was 106% in the assay on SK-MEL-5 melanoma, 104% in the assay with UACC-62 melanoma, 96% with LOX IMVI melanoma and 109% in the assay on SK-MEL-28 melanoma.

With `CCN(CC)CCn1nc2c3c(cccc3c1=O)-c1ccccc1-2`, the growth in the assay with HCT-15 colon was 17.1%; in the assay with HT29 colon, 15.6%; in the assay with SNB-75 CNS, 50.9%; with SNB-19 CNS, 26%; in the assay with U251 CNS, 6.95% (active); in the assay with PC-3 prostate, 26.6%. Moreover, the growth with SK-MEL-5 melanoma is -20% (active); in the assay with UACC-62 melanoma it was 5.94% (active); in the assay with LOX IMVI melanoma it was -3.44% (active); with SK-MEL-28 melanoma, 37.1%.

Turning to `OC(c1cccc(-n2ccc(C(F)(F)F)n2)c1)c1cnccc1NC1CCCCCC1` (stereo not given), the growth in the assay with HCT-15 colon was -39.2% (active); with HT29 colon, -0.162% (active); in the assay on SNB-75 CNS, 64.4%; in the assay on SNB-19 CNS it was 71.1%; with U251 CNS it was -42.6% (active); in the assay on PC-3 prostate, 41.2%. Besides, the growth was 33.8% in the assay with SK-MEL-5 melanoma, 32.2% with UACC-62 melanoma, -91.4% (active) in the assay with LOX IMVI melanoma and -65.3% (active) with SK-MEL-28 melanoma.

As for `Cc1ccc(Cl)c(NS(=O)(=O)c2ccc(-c3cnc(C4CC4)o3)cc2)c1`, the growth was 16.9% in the assay on HCT-15 colon; 3.93% (active) with HT29 colon; -10.1% (active) with SNB-75 CNS; 18.9% in the assay on SNB-19 CNS; 24.1% with U251 CNS; 31.1% in the assay with PC-3 prostate. The growth in the assay on SK-MEL-5 melanoma is 26.4%; with UACC-62 melanoma, 26.5%; in the assay on LOX IMVI melanoma it was 33%; in the assay on SK-MEL-28 melanoma, 53.7%.

On to `COc1ccc(/C=C/c2c(C(=O)/C=C/c3cccs3)c(C)nc3ccccc23)cc1`, for which the growth was 59.5% in the assay with HCT-15 colon; 77.7% with HT29 colon; 72% in the assay on SNB-75 CNS; 85.1% with SNB-19 CNS; 85.6% in the assay with U251 CNS; 63% with PC-3 prostate. The growth with SK-MEL-5 melanoma was 70.3%; in the assay with UACC-62 melanoma it was 59.1%; in the assay on LOX IMVI melanoma, 84.5%; in the assay with SK-MEL-28 melanoma it was 92.4%.

For the compound `Cc1nc2ccccc2n1CC1NC(=O)NC1=O` (stereo not given), the growth in the assay on HCT-15 colon is 104%; in the assay with HT29 colon it was 105%; in the assay with SNB-75 CNS it was 78.7%; in the assay on SNB-19 CNS, 98.4%; with U251 CNS it was 103%; in the assay with PC-3 prostate it was 96.2%. Moreover, the growth with SK-MEL-5 melanoma is 100%; in the assay on UACC-62 melanoma it was 98.4%; with LOX IMVI melanoma it was 95.6%; with SK-MEL-28 melanoma, 99.4%.

In the case of `CC/C=C1/C(=O)C=C[C@@H]1C/C=C\CCCC(=O)O`, the growth is 72.8% in the assay with HCT-15 colon; 78.9% in the assay on HT29 colon; 105% with SNB-75 CNS; 92.1% in the assay with SNB-19 CNS; 64.9% in the assay with U251 CNS; 80.5% with PC-3 prostate. Further, the growth is 81.5% with SK-MEL-5 melanoma, 30.7% in the assay with UACC-62 melanoma, 19.9% in the assay on LOX IMVI melanoma and 96.9% in the assay on SK-MEL-28 melanoma.

On to `Cc1ccc(-c2c(-c3ccccc3)c(=O)oc3ccc(C)cc23)cc1`, for which the growth was 52.1% with HCT-15 colon; 101% in the assay on HT29 colon; 86.3% with SNB-75 CNS; 94.8% in the assay on SNB-19 CNS; 83.1% in the assay on U251 CNS; 56.4% with PC-3 prostate. The growth in the assay on SK-MEL-5 melanoma was 90.9%; in the assay on UACC-62 melanoma, 76.1%; in the assay with LOX IMVI melanoma, 96.2%; in the assay with SK-MEL-28 melanoma, 110%.

As for `COC(=O)c1ccc(CSc2nnc(-c3c(C)nc4ccc(C)cn34)o2)cc1`, the growth is 104% with HCT-15 colon; 111% in the assay with HT29 colon; 85.9% in the assay with SNB-75 CNS; 94.2% in the assay on SNB-19 CNS; 99.2% in the assay on U251 CNS; 106% with PC-3 prostate. For the same compound, the growth in the assay on SK-MEL-5 melanoma is 93.8%; with UACC-62 melanoma it was 89.2%; in the assay with LOX IMVI melanoma, 94.2%; in the assay on SK-MEL-28 melanoma, 103%.

As to `Cn1c(I)c(C#C[Si](C)(C)C)c(=O)n(C(=O)c2ccccc2)c1=O`, the growth in the assay on HCT-15 colon is 6.55% (active); in the assay on HT29 colon, 1.95% (active); in the assay on SNB-75 CNS it was 52.2%; in the assay with SNB-19 CNS it was 95.8%; in the assay with U251 CNS, 24.8%; in the assay with PC-3 prostate, -56.8% (active). Also, the growth is 55.1% in the assay with SK-MEL-5 melanoma, 69.9% with UACC-62 melanoma, -90.4% (active) in the assay with LOX IMVI melanoma and -65.6% (active) with SK-MEL-28 melanoma.

On to `N#Cc1c(-c2cccc(Cl)c2)cc(-c2cccc(F)c2)[nH]c1=O`, for which the growth in the assay on HCT-15 colon is 90.2%; in the assay on HT29 colon, 107%; with SNB-75 CNS it was 85.8%; with SNB-19 CNS, 91.1%; in the assay with U251 CNS it was 86.7%; in the assay on PC-3 prostate it was 85.3%. The growth in the assay on SK-MEL-5 melanoma is 89.4%; in the assay on UACC-62 melanoma it was 76.8%; with LOX IMVI melanoma, 89.6%; in the assay with SK-MEL-28 melanoma, 97.9%.

In the case of `Cc1ccc(C(=NN=C(N)N)c2ccc(C)cc2)cc1`, the growth is 11.6% in the assay on HCT-15 colon; 0.831% (active) in the assay with HT29 colon; -1.11% (active) in the assay on SNB-75 CNS; 30.4% in the assay with SNB-19 CNS; 6.36% (active) in the assay with U251 CNS; 16.3% in the assay with PC-3 prostate. Further, the growth is -68.6% (active) with SK-MEL-5 melanoma, 31.6% in the assay with UACC-62 melanoma, -28.3% (active) in the assay on LOX IMVI melanoma and 21.4% in the assay with SK-MEL-28 melanoma.

Consider `COc1cc(C(=O)/C=C/c2c(C(F)(F)F)nc3sccn23)cc(OC)c1OC`, for which the growth in the assay with HCT-15 colon is -62.2% (active); in the assay with HT29 colon, -11.8% (active); with SNB-75 CNS it was 29.8%; in the assay with SNB-19 CNS it was 20.7%; in the assay with U251 CNS, 4.46% (active); in the assay with PC-3 prostate it was 16.4%. For the same compound, the growth is 5.95% (active) with SK-MEL-5 melanoma, -13.8% (active) in the assay with UACC-62 melanoma, -57.9% (active) with LOX IMVI melanoma and -18.4% (active) with SK-MEL-28 melanoma.

For the compound `CCOC(=O)c1c2ncccc2n2c(=O)n(-c3ccccc3C)nnc12`, the growth with HCT-15 colon is 100%; in the assay with HT29 colon, 112%; with SNB-75 CNS, 84%; in the assay on SNB-19 CNS, 105%; in the assay on U251 CNS, 105%; with PC-3 prostate it was 122%. The growth was 84% with SK-MEL-5 melanoma, 95.3% in the assay with UACC-62 melanoma, 86.5% in the assay on LOX IMVI melanoma and 157% in the assay with SK-MEL-28 melanoma.

For the compound `O=C(O)c1ccc2c(c1Cl)C(=O)c1ccccc1C2=O`, the growth in the assay on HCT-15 colon was 95.9%; with HT29 colon, 87.5%; with SNB-75 CNS, 73.1%; with SNB-19 CNS it was 98.8%; with U251 CNS, 99.1%; with PC-3 prostate, 116%. Moreover, the growth in the assay with SK-MEL-5 melanoma is 102%; in the assay with UACC-62 melanoma, 97.7%; in the assay with LOX IMVI melanoma it was 97.2%; in the assay with SK-MEL-28 melanoma, 107%.

Take `COc1cc(/C=N/NC(=O)Cn2c(C(C)C)nc3ccccc32)ccc1O`: the growth is 98.7% in the assay with HCT-15 colon; 98.2% in the assay with HT29 colon; 81.5% with SNB-75 CNS; 99.4% in the assay with SNB-19 CNS; 110% in the assay with U251 CNS; 94.8% with PC-3 prostate. Further, the growth is 97.6% with SK-MEL-5 melanoma, 89.8% with UACC-62 melanoma, 102% in the assay with LOX IMVI melanoma and 109% in the assay with SK-MEL-28 melanoma.
